Screening data deposited in PubChem by Broad Institute.
Only some compounds are listed: those with a hit (about 3.3% of all), similar ones and a draw of the others.
ERAP1 inh = blocks human ERAP1 aminopeptidase activity; recombinant ERAP1, Leu-AMC fluorescence, 60 min; inhibition, % at 10.7 µM; 340,000 tested, 0.15% active; AID 652197;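 active = mean replicate inhibition of at least 30%, or all replicates individually reaching that 30% level; inactive = mean below 30% and not every replicate reaching it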
GSIS activator = GLuc luminescence reporter in INS-1E cells, primary screen for activators of glucose-dependent secretion of insulin; INS-1E GLuc reporter insulin secretion, 2-3 h; activation, % at 16.6 µM; 370,000 tested, 0.61% active;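 active = lowest replicate activation of at least 40%, so every replicate reaches that level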
Casp6 inh = caspase-6 (human) enzyme inhibition; purified caspase-6, Z-VEID-R110 cleavage fluorescence; inhibition, % at 12.5 µM; P55212; 350,000 tested, 0.53% active;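 active = mean inhibition across replicates at least about 35%, with every replicate also reaching that limit, limit read from the data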
SIRT5 block = blocks human SIRT5 desuccinylation of peptide | Purified SirT5, succinyl-peptide AMC, trypsin-coupled fluorescence | Q9NXA8 | AID 652115 | inhibition, % at 15 µM | 330,000 tested, 1.1% active; in the data active = inhibition above about 15%
Target sequence (Q9NXA8 whole entry, looked up): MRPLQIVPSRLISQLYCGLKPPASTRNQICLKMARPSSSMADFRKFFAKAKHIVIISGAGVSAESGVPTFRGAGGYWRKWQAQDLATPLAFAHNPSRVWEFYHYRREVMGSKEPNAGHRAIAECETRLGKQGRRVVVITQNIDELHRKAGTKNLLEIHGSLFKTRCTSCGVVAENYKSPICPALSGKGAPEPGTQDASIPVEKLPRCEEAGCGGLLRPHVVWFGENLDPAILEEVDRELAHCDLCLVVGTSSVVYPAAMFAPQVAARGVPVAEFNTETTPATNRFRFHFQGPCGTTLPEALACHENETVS
FGF22 binding = binders of recombinant human FGF22 by thermal shift; Q9HCT0; SYPRO orange fluorescence; percent of sucrose octasulfate shift, DMSO zero; activity (Tm shift, normalised), % at 9.99 µM; 340,000 tested, 1.5% active;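 active = mean Tm shift, scaled 0 neutral to 100 positive control, at about 1.3% or above, every replicate too, limit read from the data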
Large screens that a line does not name were inactive; ! = not confirmed by another sample.

COc1cc(/C=C2\C(=N)N3N=C(S(C)(=O)=O)SC3=NC2=O)ccc1OCCOc1ccc(C)cc1	none
COc1ccc(C(=O)NC(C)Cc2c[nH]c3ccccc23)cc1 (centres undefined)	FGF22 binding 43 (no result: GSIS activator, SIRT5 block)
O=C(CC(C(=O)O)c1c[nH]c2ccccc12)c1ccccc1 (centres undefined)	SIRT5 block 17
C[C@H]1CN([C@@H](C)CO)C(=O)CCCn2nncc2CO[C@@H]1CN(C)C	none
CC(=O)Nc1ccc(N2C(=O)CSC2c2ccc([N+](=O)[O-])cc2)cc1 (centres undefined)	SIRT5 block 27.2
CN(C)S(=O)(=O)c1cccc(NC(=S)N/N=C/c2ccc(O)c(O)c2O)c1	Casp6 inh 38
Cc1c(NC(=O)CN2C(=O)c3ccc([N+](=O)[O-])cc3C2=O)c(=O)n(-c2ccccc2)n1C	none (no result: SIRT5 block)
Cc1cc(C)cc(NC(=S)N(Cc2ccc(Cl)cc2)Cc2ccc(C(=O)O)cc2)c1	none (no result: FGF22 binding)
Cc1ccc(CNC(=O)CCS(=O)(=O)c2ccc(Br)cc2)cc1	none
Cc1ccnc(NS(=O)(=O)c2ccc(NC(=O)/C=C/c3ccccc3)cc2)n1	none
CN(C)C(=O)c1cccc(-c2ccccc2[C@@H]2[C@@H](CO)N(C(=O)C3CCC3)[C@H]2C#N)c1	none (no result: FGF22 binding)
C[C@@H]1CN([C@@H](C)CO)C(=O)c2cc(NC(=O)c3ccccc3)ccc2O[C@@H](C)CCCCO[C@H]1CN(C)Cc1ccncc1	none
CO[C@@H](CN(C)C(=O)C1CC1)[C@H](C)CN(C(=O)Nc1ccc(C(F)(F)F)cc1)[C@@H](C)CO	SIRT5 block inconclusive
C[C@H]1CN([C@@H](C)CO)C(=O)c2cc(C#CCN(C)C)cnc2O[C@H]1CN(C)S(=O)(=O)c1ccccc1	SIRT5 block 63 (no result: FGF22 binding)
CCOC(=O)C(NCCCCl)c1ccccc1 (centres undefined)	none (no result: ERAP1 inh, Casp6 inh, SIRT5 block, FGF22 binding)
COc1ccc(NC(=O)/C=C/c2ccco2)cn1	none
O=C(C1CC1)N1CC2(C1)[C@H](c1ccccc1)[C@H](CO)N2C(=O)c1cccnc1	none
CN(C)S(=O)(=O)c1ccc(Cl)c(C(=O)Nc2cccc([N+](=O)[O-])c2)c1	none (no result: ERAP1 inh, SIRT5 block)
COc1cc(N(C)C)ccc1C=c1c2ccccc2n2c1cc(-c1ccccc1)[n+]2C	ERAP1 inh 40, Casp6 inh 61
C[C@H]1CN([C@@H](C)CO)C(=O)c2cc(Br)cnc2O[C@H]1CN(C)C(=O)c1ccccn1	SIRT5 block 18.7!
CC(C)c1ccc(CNC(=O)C(=O)Nc2nccs2)cc1	FGF22 binding 43.5
O=C(O)c1ccc(OCC(O)Cn2c3ccccc3c3ccccc32)cc1 (centres undefined)	SIRT5 block 24
CCCCCn1c(=O)c(C(=O)c2ccccc2)nc2ccccc21	none (no result: FGF22 binding)
CC(C)(C)Nc1ncnc2sc(-c3ccccc3)cc12	none
Cc1cc(-c2ccc(S(=O)(=O)N3CCN(C)CC3)s2)on1	GSIS activator 42.6
C[C@@H]1CN([C@H](C)CO)C(=O)c2cc(NC(=O)Nc3ccc(C(F)(F)F)cc3)ccc2O[C@H]1CN(C)C(=O)Nc1ccc2c(c1)OCO2	none
COc1ccc(/C=N/N(C(C)=O)c2nc(-c3ccc(C)cc3)cs2)cc1	GSIS activator 146.4 (no result: ERAP1 inh, Casp6 inh, SIRT5 block, FGF22 binding)
CCOc1ncccc1C(=O)OC(C)C(=O)NC(=O)NC1CCCCC1 (centres undefined)	FGF22 binding 43
COc1ccccc1CNC(=O)CCS(=O)(=O)Cc1ccc(C)cc1	GSIS activator 88.1
CO[C@H]1CN(C)C(=O)c2cc(NC(=O)NC(C)C)ccc2OC[C@@H](C)N(C(=O)CC2CC2)C[C@@H]1C	SIRT5 block 20
CC1(Oc2cnc(Cl)c3ccccc23)CCN(Cc2ccc(OC(F)(F)F)cc2)C1 (centres undefined)	Casp6 inh 46
O=C(NC1CCCCCCC1)c1c(O)c2ccccc2[nH]c1=O	none (no result: ERAP1 inh, Casp6 inh, SIRT5 block, FGF22 binding)
COc1cccc(S(=O)(=O)N(C)C[C@H]2Oc3cc(C4=CCCC4)ccc3S(=O)(=O)N([C@@H](C)CO)C[C@H]2C)c1	SIRT5 block 21.3
